Measured values reported in PubChem BioAssay AID1159580 (chemical genetic matrix, 2015).
Where “and” joins values, the source holds several entries; their conditions need not be identical. Equal values may be shown once. The whole screen tested about 5,500 compounds, of which about 2,000 (36%) were called active. About 18% were inconclusive and are not listed. No stated cut-off is given here; in the data, active means normalized growth mostly below about 0.91 (no sharp cut-off); inconclusive means no clear call, values can overlap the other calls; inactive means mostly above about 0.92. This is one part of the list.

Experiment: chemical genetic growth profiling, strain panel (AID 1159580);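 further: tested at 20 µM; growth read once vehicle control cultures reached saturation at 30 °C; 1 = growth at the plate median or of vehicle wells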
Details: S. cerevisiae deletion strains, growth OD

Measured: normalized growth

COc1ccc(C[C@H]2NC[C@H](O)[C@H]2OC(C)=O)cc1
0.133 (active) and 0.945 (inactive): locus YHR030C, strain SLT2, stronger effect = lower value
active: locus YAL013W, strain DEP1, stronger effect = lower value 0.0582 | locus YAL021C, strain ccr4, stronger effect = lower value 0.397 | locus YAL026C, strain drs2, stronger effect = lower value 0.762 | locus YAL030W, strain snc1, stronger effect = lower value 0.713 | locus YBL061C, strain skt5, stronger effect = lower value 0.803 | locus YBR009C, strain hhf1, stronger effect = lower value 0.516 | locus YBR023C, strain chs3, stronger effect = lower value 0.823 | locus YBR231C, strain swc5, stronger effect = lower value 0.648 | locus YBR279W, strain paf1, stronger effect = lower value 0.869 | locus YCL011C, strain gbp2, stronger effect = lower value 0.659 | locus YCL016C, strain dcc1, stronger effect = lower value 0.791 | locus YCL069W, strain vba3, stronger effect = lower value 0.904 | locus YCR088W, strain abp1, stronger effect = lower value 0.835 | locus YDL005C, strain med2, stronger effect = lower value 0.122 | locus YDL035C, strain GPR1, stronger effect = lower value 0.222 | locus YDL074C, strain BRE1, stronger effect = lower value 0.242 | locus YDL101C, strain DUN1, stronger effect = lower value 0.306 | locus YDL134C, strain PPH21, stronger effect = lower value 0.533 | locus YDL192W, strain arf1, stronger effect = lower value 0.447 | locus YDR069C, strain doa4, stronger effect = lower value 0.117 | locus YDR101C, strain arx1, stronger effect = lower value 0.874 | locus YDR150W, strain NUM1, stronger effect = lower value 0.656 | locus YDR162C, strain NBP2, stronger effect = lower value 0.0621 | locus YDR195W, strain ref2 0.698 | locus YDR297W, strain sur2, stronger effect = lower value 0.838 | locus YDR318W, strain mcm21, stronger effect = lower value 0.7 | locus YDR334W, strain swr1, stronger effect = lower value 0.901 | locus YDR388W, stronger effect = lower value 0.161 | locus YDR392W, strain spt3, stronger effect = lower value 0.622 | locus YDR502C, strain sam2, stronger effect = lower value 0.734 | locus YEL037C, strain rad23, stronger effect = lower value 0.895 | locus YEL061C, strain CIN8, stronger effect = lower value 0.598 | locus YER015W, strain faa2, stronger effect = lower value 0.81 | locus YER016W, strain bim1, stronger effect = lower value 0.9 | locus YER167W, strain BCK2, stronger effect = lower value 0.704 | locus YFR010W, strain ubp6, stronger effect = lower value 0.104 | locus YGL086W, strain mad1, stronger effect = lower value 0.501 | locus YGL173C, strain kem1, stronger effect = lower value 0.885 | locus YGL248W, strain PDE1, stronger effect = lower value 0.298 | locus YGL253W, strain hxk2, stronger effect = lower value 0.575 | locus YGR078C, strain PAC10, stronger effect = lower value 0.523 | locus YGR135W, strain pre9, stronger effect = lower value 0.272 | locus YGR229C, strain SMI1, stronger effect = lower value 0.0868 | locus YGR252W, strain gcn5, stronger effect = lower value 0.68 | locus YHR013C, strain ard1, stronger effect = lower value 0.336 | locus YHR027C, strain rpn1, stronger effect = lower value 0.717 | locus YHR079C, strain IRE1 (second series), stronger effect = lower value 0.916 | locus YHR129C, strain ARP1, stronger effect = lower value 0.831 | locus YHR200W, strain rpn10, stronger effect = lower value 0.494 | locus YIL066C, strain RNR3, stronger effect = lower value 0.258 | locus YIL073C, strain SPO22, stronger effect = lower value 0.119 | locus YIR030C, strain dcg1, stronger effect = lower value 0.919 | locus YJL092W, strain hpr5, stronger effect = lower value 0.89 | locus YJL095W, strain BCK1 (second series), stronger effect = lower value 0.84 | locus YJL129C, strain trk1, stronger effect = lower value 0.479 | locus YJL164C, strain tpk1, stronger effect = lower value 0.622 | locus YJL166W, strain qcr8, stronger effect = lower value 0.622 | locus YJL187C, strain SWE1 (second series), stronger effect = lower value 0.32 | locus YJR043C, strain POL32, stronger effect = lower value 0.524 | locus YJR075W, strain HOC1, stronger effect = lower value 0.174
inactive: locus YBR021W, strain FUR4, stronger effect = lower value 1.05 | locus YBR171W, strain sec66, stronger effect = lower value 1 | locus YBR229C, strain ROT2, stronger effect = lower value 1.01 | locus YCL029C, strain bik1, stronger effect = lower value 0.961 | locus YDL040C, strain nat1, stronger effect = lower value 1 | locus YDL185W, strain tfp1, stronger effect = lower value 0.993 | locus YDR001C, strain nth1, stronger effect = lower value 0.964 | locus YDR137W, strain rgp1, stronger effect = lower value 0.942 | locus YDR159W, strain sac3, stronger effect = lower value 1.09 | locus YDR335W, strain msn5, stronger effect = lower value 0.927 | locus YEL003W, strain gim4, stronger effect = lower value 0.984 | locus YEL061C, strain CIN8 (second series), stronger effect = lower value 0.937 | locus YER110C, stronger effect = lower value 1 | locus YER111C, strain swi4, stronger effect = lower value 0.981 | locus YER155C, strain BEM2 (second series), stronger effect = lower value 0.938 | locus YER155C, strain BEM2, stronger effect = lower value 1.01 | locus YGL078C, strain dbp3, stronger effect = lower value 0.981 | locus YGL167C, strain pmr1, stronger effect = lower value 1.02 | locus YGL227W, strain vid30, stronger effect = lower value 0.989 | locus YGL240W, strain doc1, stronger effect = lower value 0.994 | locus YHR079C, strain IRE1, stronger effect = lower value 0.921 | locus YHR094C, strain hxt1, stronger effect = lower value 1 | locus YHR142W, strain chs7, stronger effect = lower value 0.92 | locus YIL125W, strain kgd1, stronger effect = lower value 1.01 | locus YJL115W, strain asf1, stronger effect = lower value 1.02 | locus YJL134W, strain LCB3, stronger effect = lower value 1.02 | locus YJL154C, strain vps35, stronger effect = lower value 1.01 | locus YJL168C, strain set2, stronger effect = lower value 1.01 | locus YJR066W, strain TOR1, stronger effect = lower value 0.911
0.596 (active) and 0.961 (inactive): locus YJL095W, strain BCK1, stronger effect = lower value
